The supplement of paper PMC10849652
The full data set covers some 7,900 targets. This sample favours those with a hit. About 0.6% of all pairs of compound and target were hits. Unmarked numbers belong to inactive results.

Legend:
Assay in all cases: log2 fold change, soluble protein after heating vs DMSO (PISA); higher = thermal stabilisation; K562 cells, 10 uM, 30 min; active = over 0.2 and 3.5 SD of the protein, either way, in both replicates (recomputed)
[1] = biological target: ZC3H8 (UniProt Q8N5P1)
Summary of the method: (§1)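 K562 cells at 2×10^6 cells/mL were treated for 30 min with 10 μM compound, and aliquots were heated for 3 min over 48°C-58°C before pooling. Extraction used PBS with 0.5% NP-40 at 4°C, and soluble protein was the supernatant after 21,000xg for 90 min, measured by TMTpro 16plex LC-MS/MS with channel sums equalised. Thermal stability values, relative to control samples and from duplicates, are log2 fold changes.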

[2] = biological target: ZC3HC1 (UniProt Q86WB0)
ZC3HC1, sequence (Q86WB0 whole entry, looked up): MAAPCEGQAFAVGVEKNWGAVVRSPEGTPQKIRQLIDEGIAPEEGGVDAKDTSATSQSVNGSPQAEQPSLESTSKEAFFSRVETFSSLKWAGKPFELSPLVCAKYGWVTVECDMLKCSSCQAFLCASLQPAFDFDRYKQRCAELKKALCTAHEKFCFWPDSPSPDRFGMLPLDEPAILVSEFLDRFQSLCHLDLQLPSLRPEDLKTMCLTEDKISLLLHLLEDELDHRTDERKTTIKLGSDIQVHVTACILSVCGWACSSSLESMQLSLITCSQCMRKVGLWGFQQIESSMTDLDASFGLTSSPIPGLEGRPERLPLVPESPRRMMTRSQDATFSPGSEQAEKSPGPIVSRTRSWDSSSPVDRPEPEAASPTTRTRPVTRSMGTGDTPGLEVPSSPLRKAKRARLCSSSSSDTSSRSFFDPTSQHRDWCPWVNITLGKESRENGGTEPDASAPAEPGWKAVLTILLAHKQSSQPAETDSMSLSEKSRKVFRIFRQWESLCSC
Summary of the method: as §1

[3] = biological target: ZCCHC17 (UniProt Q9NP64)
Summary of the method: as §1

[4] = biological target: ZCCHC9 (UniProt Q8N567)
ZCCHC9, sequence (Q8N567 whole entry, looked up): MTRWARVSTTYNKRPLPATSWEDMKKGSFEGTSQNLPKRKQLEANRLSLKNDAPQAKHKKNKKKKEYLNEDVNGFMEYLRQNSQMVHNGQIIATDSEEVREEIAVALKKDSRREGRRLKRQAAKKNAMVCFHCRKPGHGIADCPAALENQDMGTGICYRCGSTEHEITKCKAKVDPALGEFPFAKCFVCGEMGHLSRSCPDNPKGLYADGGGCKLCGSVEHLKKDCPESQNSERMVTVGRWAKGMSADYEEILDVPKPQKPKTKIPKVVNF
Summary of the method: as §1

[5] = biological target: ZDHHC17 (UniProt Q8IUH5)
Summary of the method: as §1

[6] = biological target: ZDHHC20 (UniProt Q5W0Z9)
ZDHHC20, sequence (Q5W0Z9 whole entry, looked up): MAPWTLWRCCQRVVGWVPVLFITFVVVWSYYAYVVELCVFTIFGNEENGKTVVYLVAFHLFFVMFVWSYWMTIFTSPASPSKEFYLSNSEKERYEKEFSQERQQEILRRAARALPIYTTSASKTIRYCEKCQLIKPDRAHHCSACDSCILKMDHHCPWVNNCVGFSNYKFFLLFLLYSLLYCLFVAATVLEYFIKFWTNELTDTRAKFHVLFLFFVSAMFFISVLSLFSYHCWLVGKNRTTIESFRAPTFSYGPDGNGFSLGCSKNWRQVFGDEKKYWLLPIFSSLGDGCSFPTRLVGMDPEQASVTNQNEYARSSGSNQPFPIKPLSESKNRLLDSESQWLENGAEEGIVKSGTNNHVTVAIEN
Summary of the method: as §1

[7] = biological target: ZDHHC5 (UniProt Q9C0B5)
ZDHHC5, sequence (Q9C0B5 whole entry, looked up): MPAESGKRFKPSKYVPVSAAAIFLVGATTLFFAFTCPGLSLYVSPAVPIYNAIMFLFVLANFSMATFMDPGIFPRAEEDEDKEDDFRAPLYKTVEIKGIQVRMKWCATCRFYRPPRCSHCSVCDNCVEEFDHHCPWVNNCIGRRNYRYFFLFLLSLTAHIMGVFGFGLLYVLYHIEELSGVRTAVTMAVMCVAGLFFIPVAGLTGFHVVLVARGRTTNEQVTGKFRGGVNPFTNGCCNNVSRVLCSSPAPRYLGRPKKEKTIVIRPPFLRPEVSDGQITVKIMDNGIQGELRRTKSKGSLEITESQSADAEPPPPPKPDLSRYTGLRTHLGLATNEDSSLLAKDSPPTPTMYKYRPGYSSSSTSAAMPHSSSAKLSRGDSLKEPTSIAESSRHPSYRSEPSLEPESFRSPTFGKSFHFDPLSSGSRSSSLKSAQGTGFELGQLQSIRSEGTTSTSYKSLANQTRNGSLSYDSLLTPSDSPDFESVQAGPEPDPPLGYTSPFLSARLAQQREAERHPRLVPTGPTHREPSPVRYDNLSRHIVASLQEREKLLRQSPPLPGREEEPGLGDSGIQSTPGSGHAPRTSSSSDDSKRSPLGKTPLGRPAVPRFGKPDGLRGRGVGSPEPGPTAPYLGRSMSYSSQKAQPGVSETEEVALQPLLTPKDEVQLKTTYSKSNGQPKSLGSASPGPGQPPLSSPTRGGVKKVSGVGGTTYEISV
Summary of the method: as §1

[8] = biological target: ZEB2 (UniProt O60315)
Summary of the method: as §1

[9] = biological target: ZER1 (UniProt Q7Z7L7)
Summary of the method: as §1

[10] = biological target: ZFAND5 (UniProt O76080)
Summary of the method: as §1

[11] = biological target: ZFAND6 (UniProt Q6FIF0)
ZFAND6, sequence (Q6FIF0 whole entry, looked up): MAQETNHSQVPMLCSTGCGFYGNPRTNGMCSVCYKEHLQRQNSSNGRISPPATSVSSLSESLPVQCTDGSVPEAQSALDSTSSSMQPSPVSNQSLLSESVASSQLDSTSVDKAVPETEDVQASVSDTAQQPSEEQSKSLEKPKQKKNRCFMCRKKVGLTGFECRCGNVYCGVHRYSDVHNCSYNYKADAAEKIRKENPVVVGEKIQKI
Summary of the method: as §1

[12] = biological target: ZFP91 (UniProt Q96JP5)
Summary of the method: as §1

[13] = biological target: ZFPL1 (UniProt O95159)
Summary of the method: as §1

[14] = biological target: ZMAT2 (UniProt Q96NC0)
Summary of the method: as §1

[15] = biological target: ZMYM1 (UniProt Q5SVZ6)
ZMYM1, sequence (Q5SVZ6 whole entry, looked up): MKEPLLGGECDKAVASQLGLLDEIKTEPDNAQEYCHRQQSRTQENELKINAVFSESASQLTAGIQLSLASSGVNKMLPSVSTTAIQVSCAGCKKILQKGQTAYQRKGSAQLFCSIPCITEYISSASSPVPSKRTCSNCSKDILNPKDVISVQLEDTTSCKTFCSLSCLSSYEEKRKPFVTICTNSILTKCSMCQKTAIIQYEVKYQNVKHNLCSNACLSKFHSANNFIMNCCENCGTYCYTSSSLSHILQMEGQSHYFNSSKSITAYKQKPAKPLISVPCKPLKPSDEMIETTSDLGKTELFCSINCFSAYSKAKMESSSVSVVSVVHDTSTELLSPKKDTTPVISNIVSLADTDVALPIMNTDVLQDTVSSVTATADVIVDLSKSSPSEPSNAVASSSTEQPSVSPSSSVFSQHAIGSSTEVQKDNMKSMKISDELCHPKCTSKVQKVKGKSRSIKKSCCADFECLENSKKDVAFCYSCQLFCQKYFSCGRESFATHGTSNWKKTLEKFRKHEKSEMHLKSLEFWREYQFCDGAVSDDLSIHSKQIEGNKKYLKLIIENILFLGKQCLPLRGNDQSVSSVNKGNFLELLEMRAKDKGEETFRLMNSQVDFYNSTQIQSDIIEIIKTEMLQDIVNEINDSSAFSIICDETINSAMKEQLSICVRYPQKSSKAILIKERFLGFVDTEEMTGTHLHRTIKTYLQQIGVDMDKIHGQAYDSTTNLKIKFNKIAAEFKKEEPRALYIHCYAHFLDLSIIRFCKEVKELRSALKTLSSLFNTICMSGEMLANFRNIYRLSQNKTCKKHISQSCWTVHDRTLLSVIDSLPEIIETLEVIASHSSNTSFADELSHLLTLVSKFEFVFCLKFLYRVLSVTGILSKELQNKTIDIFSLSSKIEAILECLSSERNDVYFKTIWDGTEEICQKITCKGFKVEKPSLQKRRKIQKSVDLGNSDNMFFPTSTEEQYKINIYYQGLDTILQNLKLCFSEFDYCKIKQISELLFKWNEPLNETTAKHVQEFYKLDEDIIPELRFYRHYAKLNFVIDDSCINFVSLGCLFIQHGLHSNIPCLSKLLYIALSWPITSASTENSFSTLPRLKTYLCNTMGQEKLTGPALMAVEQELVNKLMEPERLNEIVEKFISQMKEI
Summary of the method: as §1

[16] = biological target: ZMYM3 (UniProt Q14202)
ZMYM3, sequence (Q14202 whole entry, looked up): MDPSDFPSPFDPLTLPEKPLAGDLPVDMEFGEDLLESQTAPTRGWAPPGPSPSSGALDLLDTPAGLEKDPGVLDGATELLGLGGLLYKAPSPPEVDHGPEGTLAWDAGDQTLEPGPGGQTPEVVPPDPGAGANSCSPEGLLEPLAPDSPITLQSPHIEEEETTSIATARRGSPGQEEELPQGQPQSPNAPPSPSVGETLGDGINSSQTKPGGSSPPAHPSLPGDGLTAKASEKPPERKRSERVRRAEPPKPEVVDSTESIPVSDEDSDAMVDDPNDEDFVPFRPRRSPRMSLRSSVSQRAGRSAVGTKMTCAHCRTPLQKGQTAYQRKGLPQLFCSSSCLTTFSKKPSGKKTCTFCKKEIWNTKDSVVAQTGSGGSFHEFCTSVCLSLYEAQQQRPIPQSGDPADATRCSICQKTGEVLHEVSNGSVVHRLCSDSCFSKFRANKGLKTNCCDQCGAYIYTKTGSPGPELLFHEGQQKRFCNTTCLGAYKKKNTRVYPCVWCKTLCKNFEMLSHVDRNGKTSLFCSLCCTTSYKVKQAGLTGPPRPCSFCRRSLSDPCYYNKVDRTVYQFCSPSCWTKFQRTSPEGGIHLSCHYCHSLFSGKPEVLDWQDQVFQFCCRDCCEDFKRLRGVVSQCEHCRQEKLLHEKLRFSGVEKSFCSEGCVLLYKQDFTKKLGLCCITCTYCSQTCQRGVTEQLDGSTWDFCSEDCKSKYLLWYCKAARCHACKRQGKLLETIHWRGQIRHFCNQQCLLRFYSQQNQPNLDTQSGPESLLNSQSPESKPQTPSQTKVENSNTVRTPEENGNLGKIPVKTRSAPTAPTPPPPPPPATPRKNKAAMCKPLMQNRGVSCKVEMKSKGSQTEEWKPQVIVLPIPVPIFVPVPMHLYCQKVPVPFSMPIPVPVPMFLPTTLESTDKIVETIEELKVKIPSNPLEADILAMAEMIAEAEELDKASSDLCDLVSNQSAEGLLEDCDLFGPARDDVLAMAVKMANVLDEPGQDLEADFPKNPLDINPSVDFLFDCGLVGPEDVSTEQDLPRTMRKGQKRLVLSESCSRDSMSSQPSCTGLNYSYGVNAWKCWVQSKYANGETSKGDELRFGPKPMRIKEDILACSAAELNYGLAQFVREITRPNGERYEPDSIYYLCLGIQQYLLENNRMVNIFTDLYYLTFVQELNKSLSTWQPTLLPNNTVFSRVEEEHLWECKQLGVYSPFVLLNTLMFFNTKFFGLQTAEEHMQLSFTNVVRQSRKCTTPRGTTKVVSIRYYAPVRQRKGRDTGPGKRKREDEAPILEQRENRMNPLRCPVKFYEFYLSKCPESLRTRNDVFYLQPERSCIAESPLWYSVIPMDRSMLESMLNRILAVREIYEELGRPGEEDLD
Summary of the method: as §1

[17] = biological target: ZNF143 (UniProt P52747)
Summary of the method: as §1

[18] = biological target: ZDHHC6 (UniProt Q9H6R6)
Summary of the method: as §1

[19] = biological target: ZDHHC7 isoform 2 (UniProt Q9NXF8)
ZDHHC7 isoform 2, sequence (Q9NXF8 whole entry, looked up, canonical isoform): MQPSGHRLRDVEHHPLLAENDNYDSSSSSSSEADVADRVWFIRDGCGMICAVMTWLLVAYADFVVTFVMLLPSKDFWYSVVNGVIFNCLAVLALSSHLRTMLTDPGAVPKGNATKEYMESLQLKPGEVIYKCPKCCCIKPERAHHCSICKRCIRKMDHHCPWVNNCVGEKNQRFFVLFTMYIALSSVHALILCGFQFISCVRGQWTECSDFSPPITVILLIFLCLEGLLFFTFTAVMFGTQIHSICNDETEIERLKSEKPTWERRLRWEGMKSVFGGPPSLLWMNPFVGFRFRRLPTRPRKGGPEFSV
Summary of the method: as §1

[20] = biological target: ZDHHC8 isoform 3 (UniProt Q9ULC8)
Summary of the method: as §1

| Structure (SMILES) | log2 fold change [1] | log2 fold change [2] | log2 fold change [3] | log2 fold change [4] | log2 fold change [5] | log2 fold change [6] | log2 fold change [7] | log2 fold change [8] | log2 fold change [9] | log2 fold change [10] | log2 fold change [11] | log2 fold change [12] | log2 fold change [13] | log2 fold change [14] | log2 fold change [15] | log2 fold change [16] | log2 fold change [17] | log2 fold change [18] | log2 fold change [19] | log2 fold change [20] |
| --- | --- | --- | --- | --- | --- | --- | --- | --- | --- | --- | --- | --- | --- | --- | --- | --- | --- | --- | --- | --- |
| CS(=O)(=O)c1ccc(-c2cnc(N)c(C(=O)Nc3ccccc3)n2)cc1 | 0 | 0.066 | -0.069 | 0.1 | -0.005 | 0.067 | 0.129 | 0.025 | 0.034 | -0.035 | -0.036 | -0.072 | -0.045 | -0.127 | 0.026 | 0.023 | -0.014 |  |  |  |
| C[C@@H]1COCCN1c1cc(C2(S(C)(=O)=O)CC2)nc(-c2cccc3[nH]ccc23)n1 | -0.151 | 0.119 |  | -0.381 | 0.005 | 0.131 | -0.011 | 0.001 | 0.107 | 0.041 | 0.127 | -0.124 | -0.056 | -0.022 | 0.029 | -0.058 | -0.018 | 0.067 | -0.037 | 0.284 |
| CC[C@@H]1C(=O)N(C)c2cnc(Nc3ccc(C(=O)NC4CCN(C)CC4)cc3OC)nc2N1C1CCCC1 | 0.181 | -0.163 |  | 0.246 | -0.009 | 0.031 | 0.035 |  | -0.032 | 0.052 | 0.058 | 0.104 | -0.027 | 0.017 | 0.202 | 0.015 | -0.018 | -0.114 | 0.083 |  |
| Cc1ccc(NC(=O)c2cccc(C(C)(C)C#N)c2)cc1Nc1ccc2ncn(C)c(=O)c2c1 | -0.021 | 0.011 | -0.065 | -0.227 | 0.076 | -0.067 | 0.048 | -0.027 | -0.041 | -0.064 | 0.069 | 0.017 | 0.061 | 0.209 | -0.071 | -0.092 | -0.023 |  |  |  |
| CC[C@@H]1C(=O)N(C)c2cnc(Nc3ccc(C(=O)N[C@H]4CC[C@H](N5CCN(CC6CC6)CC5)CC4)cc3OC)nc2N1C(C)C [volasertib] | 0.207 | -0.579 (active) |  | 0.226 | -0.095 | 0.011 | 0.093 | 0.001 | 0.009 | 0.215 | 0.09 | 0.016 | -0.088 | 0.036 | -0.118 | -0.077 | -0.289 (active) | -0.094 | -0.059 |  |
| NCC(=O)Nc1ccc(-n2nc(C(F)(F)F)cc2-c2ccc3c(ccc4ccccc43)c2)cc1 | 0.036 | -0.076 | -0.137 | -0.013 | 0.012 | 0.093 | -0.005 | -0.343 | 0.03 | 0.103 | 0.061 | 0.036 | 0.027 | 0.016 | 0.336 | 0.073 | -0.047 |  | -0.056 |  |
| CN(C)CC(=O)Nc1ccc2[nH]c(=O)c3ccccc3c2c1 | -0.047 | 0.089 | -0.059 | -0.125 | -0.005 | -0.026 | -0.032 | -0.124 | -0.099 | -0.119 | -0.052 | -0.074 | 0 | -0.018 | -0.046 | -0.067 | -0.025 |  | 0.057 |  |
| O=C(CCCCCCNC(=O)c1cnc(N(c2ccccc2)c2ccccc2Cl)nc1)NO [citarinostat] | -0.059 | 0.125 |  | -0.161 | -0.17 | -0.028 | -0.022 |  | 0.192 | 0 | -0.081 | -0.053 | 0.046 | 0.085 | -0.07 | -0.033 | 0.033 | 0.149 | -0.037 |  |
| CS(=O)(=O)N1CCN(Cc2cc3nc(-c4cccc5[nH]ncc45)nc(N4CCOCC4)c3s2)CC1 [pictilisib] | -0.007 | -0.003 |  | -0.004 | 0.021 | 0.066 | 0.047 |  | 0.085 | 0.007 | 0.063 | -0.07 | 0.173 | 0.01 | -0.018 | -0.022 | -0.06 | -0.044 | 0.089 |  |
| Fc1ccc(Cl)cc1-c1nc(Nc2ccncc2)c2nccnc2n1 | -0.275 | 0.128 |  | -0.378 | -0.006 | 0.152 | -0.002 | -0.099 | -0.022 | 0.003 | -0.05 | 0.007 | 0.101 | 0.018 | -0.057 | -0.012 | -0.058 | -0.083 | 0.093 | 0.028 |
| COc1cc2nc(-c3cc(F)ccc3O)nc(N[C@@H]3CNC[C@H]3C(C)(C)O)c2cc1OC | 0.05 | 0.013 |  | -0.006 | 0.029 | -0.086 | 0.117 | -0.018 | 0.048 | 0 | 0.017 | -0.095 | 0.099 | -0.028 | 0.004 | -0.045 | -0.19 | 0.018 | -0.012 |  |
| COC(=O)[C@H](CCSC)NC(=O)c1ccc(NC[C@@H](N)CS)cc1-c1ccccc1 | -0.009 | -0.093 | 0.033 | 0.081 | 0.01 | 0.028 | 0.054 | -0.382 | 0.035 | 0.1 | 0.061 | 0.064 | -0.007 | 0.019 | 0.026 | 0.035 | 0.013 |  | 0.019 |  |
| NC(=O)Nc1cc(-c2cccc(F)c2)sc1C(=O)N[C@H]1CCCNC1 | 0.025 | -0.016 | -0.064 | -0.11 | 0.084 | -0.219 | -0.081 | 0.003 | -0.046 | -0.041 | 0.12 | -0.044 | -0.04 | 0.282 (active) | -0.108 | -0.042 | 0.07 |  |  |  |
| Nc1ccccc1NC(=O)c1ccc(CNC(=O)OCc2cccnc2)cc1 [entinostat] | -0.141 | 0.1 | 0.081 | -0.112 | -0.047 | 0.045 | -0.034 | -0.03 | 0.049 | -0.031 | -0.007 | -0.054 | -0.03 | 0.081 | -0.012 | -0.073 | -0.012 |  |  |  |
| Cc1cccc(CC(=O)N2CCc3c2ccc(-c2cn(C)c4ncnc(N)c24)c3F)n1 | 0.026 | 0.029 |  | -0.048 | -0.082 | 0.021 | -0.067 |  | 0.369 | -0.032 | -0.014 | -0.037 | -0.041 | -0.037 | -0.036 | -0.121 | 0.027 | 0.097 | -0.06 |  |
| CS(=O)(=O)CCNCc1ccc(-c2ccc3ncnc(Nc4ccc(OCc5cccc(F)c5)c(Cl)c4)c3c2)o1 [lapatinib] | 0 | 0 |  | 0.028 | -0.022 | 0.063 | -0.072 | 0.019 | -0.057 | 0.038 | -0.106 | 0.173 | -0.035 | 0.016 | 0.082 | 0.007 | -0.011 | -0.031 | 0.034 |  |
